The values below come from ChEMBL document CHEMBL3988442, “University of Dundee, Small-Polar-MMV Screening Library” (2021).

Common to all, as to design: scale not given: direction of the effect not stated beside the values
Test [1] addresses Protein translocase subunit SecA (Escherichia coli (strain K12)) (UniProt P10408). The test is described as follows: Assay to Identify E. coli SecA ATPase Inhibitors. The format is functional. The following applies: 30 µM.
Test [2] deals with T1, Ubiquitin-activating enzyme e1, putative (Leishmania donovani (strain BPK282A1)) (UniProt E9BSI1).
T1 sequence (whole entry): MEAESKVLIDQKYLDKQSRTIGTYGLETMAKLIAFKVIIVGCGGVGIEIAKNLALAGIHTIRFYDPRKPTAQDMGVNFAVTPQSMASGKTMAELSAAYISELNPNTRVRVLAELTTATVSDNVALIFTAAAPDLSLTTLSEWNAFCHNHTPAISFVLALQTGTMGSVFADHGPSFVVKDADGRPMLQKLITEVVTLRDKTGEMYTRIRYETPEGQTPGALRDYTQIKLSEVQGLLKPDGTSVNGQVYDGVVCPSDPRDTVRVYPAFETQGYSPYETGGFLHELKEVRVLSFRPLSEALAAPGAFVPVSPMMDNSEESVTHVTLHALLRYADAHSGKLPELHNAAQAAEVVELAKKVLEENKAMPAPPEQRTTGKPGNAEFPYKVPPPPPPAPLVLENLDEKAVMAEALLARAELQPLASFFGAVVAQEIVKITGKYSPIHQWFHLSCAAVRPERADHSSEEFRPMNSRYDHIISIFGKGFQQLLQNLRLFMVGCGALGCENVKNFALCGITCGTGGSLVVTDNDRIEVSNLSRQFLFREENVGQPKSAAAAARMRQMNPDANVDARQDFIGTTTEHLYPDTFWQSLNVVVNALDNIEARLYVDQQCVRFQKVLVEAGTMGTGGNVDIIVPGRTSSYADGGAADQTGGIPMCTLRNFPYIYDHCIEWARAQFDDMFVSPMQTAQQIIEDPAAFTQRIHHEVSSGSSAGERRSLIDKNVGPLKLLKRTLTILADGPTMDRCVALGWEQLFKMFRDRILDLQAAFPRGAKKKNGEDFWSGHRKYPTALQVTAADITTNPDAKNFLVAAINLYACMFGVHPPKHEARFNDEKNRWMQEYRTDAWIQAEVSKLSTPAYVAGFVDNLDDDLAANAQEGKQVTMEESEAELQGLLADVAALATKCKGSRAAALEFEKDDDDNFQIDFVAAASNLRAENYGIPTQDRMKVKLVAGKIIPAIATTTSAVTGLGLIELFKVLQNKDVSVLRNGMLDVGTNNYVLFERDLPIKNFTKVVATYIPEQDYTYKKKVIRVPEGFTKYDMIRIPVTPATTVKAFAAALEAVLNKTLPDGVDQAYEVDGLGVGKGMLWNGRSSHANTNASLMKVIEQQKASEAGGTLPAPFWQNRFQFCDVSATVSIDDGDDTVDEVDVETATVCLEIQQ
The test is described as follows: Leishmania donovani Ubiquitin Activating Enzyme (LdE1). The class given is functional. The following applies: 30 µM.

In test [3] the target is Sialic acid-binding Ig-like lectin 9 (Homo sapiens) (UniProt Q9Y336). Briefly: Hs-Siglec9 ALPHAscreen SOP 20170721. The following applies: 10 µM. For orientation: In Alpha technology, singlet oxygen from a donor bead excites a nearby acceptor bead.
Sequence of Sialic acid-binding Ig-like lectin 9 (Homo sapiens) (Q9Y336 whole entry): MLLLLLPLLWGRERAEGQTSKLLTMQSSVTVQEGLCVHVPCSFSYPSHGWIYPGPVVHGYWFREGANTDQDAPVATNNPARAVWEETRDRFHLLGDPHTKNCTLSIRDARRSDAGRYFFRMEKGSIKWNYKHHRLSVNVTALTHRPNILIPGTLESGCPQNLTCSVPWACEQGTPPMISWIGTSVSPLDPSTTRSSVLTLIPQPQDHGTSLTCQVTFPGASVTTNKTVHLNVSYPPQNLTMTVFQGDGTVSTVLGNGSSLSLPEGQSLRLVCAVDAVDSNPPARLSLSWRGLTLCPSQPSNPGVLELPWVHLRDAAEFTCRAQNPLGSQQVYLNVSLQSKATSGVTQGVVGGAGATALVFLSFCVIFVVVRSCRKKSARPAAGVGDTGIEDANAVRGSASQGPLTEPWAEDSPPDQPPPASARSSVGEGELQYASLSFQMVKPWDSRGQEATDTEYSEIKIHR
In another test the test system is Trypanosoma cruzi. The test is described as follows: Trypanosoma cruzi phosphomannomutase and mannose-1-phosphate guanylyltransferase assay. The class given is functional. The following applies: 10 µM.
Test [4] concerns the target T2, Arginase-2, mitochondrial (Homo sapiens) (UniProt P78540).
T2 sequence (whole entry): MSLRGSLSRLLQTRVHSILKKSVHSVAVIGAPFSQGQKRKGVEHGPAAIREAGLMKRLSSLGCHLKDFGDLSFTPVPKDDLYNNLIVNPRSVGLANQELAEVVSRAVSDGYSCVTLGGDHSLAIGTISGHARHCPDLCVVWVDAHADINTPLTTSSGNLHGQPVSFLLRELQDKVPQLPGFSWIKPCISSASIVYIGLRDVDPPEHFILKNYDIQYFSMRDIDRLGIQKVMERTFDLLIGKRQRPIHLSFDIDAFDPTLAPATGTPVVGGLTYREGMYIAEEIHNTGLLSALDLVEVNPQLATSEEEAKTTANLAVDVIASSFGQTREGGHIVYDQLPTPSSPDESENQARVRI
The test is described as follows: in vitro enzyme assay to detect the production of urea directly proportional to the activity of Arginase II. Also: in the data most compounds retested in dose-response had high values. The class given is functional. The following applies: 33.3 µM.

Test [5] concerns the target T3, Proteasome subunit beta (Trypanosoma cruzi) (UniProt O96673).
T3 sequence (whole entry): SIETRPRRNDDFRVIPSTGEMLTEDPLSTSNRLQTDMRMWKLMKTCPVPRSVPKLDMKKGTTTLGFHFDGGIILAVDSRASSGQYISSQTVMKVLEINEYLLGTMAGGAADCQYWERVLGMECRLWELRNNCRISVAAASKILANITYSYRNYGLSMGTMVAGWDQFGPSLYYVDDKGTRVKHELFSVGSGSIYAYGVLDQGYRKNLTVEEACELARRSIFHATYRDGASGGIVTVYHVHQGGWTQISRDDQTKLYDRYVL
Briefly: Trypanosoma cruzi proteasome chymotrypsin-like activity (TcProtChymo) assay. Also: in the data most compounds retested in dose-response had high values. The format is functional. To be noted: 9.37 µM.

For the next test, the species on record is Homo sapiens. The test is described as follows: To identify inhibition of the IFN signalling (Jak-Stat) pathway via expression of an eGFP reporter gene under the control of an IFN-stimulated response element (ISRE) containing MxA promoter. The format is functional. The following applies: 30 µM. A general note: A reporter such as luciferase makes a cellular process visible.

The target of test [6] is T4, Tyrosyl-tRNA synthetase, putative (Trypanosoma cruzi (strain CL Brener)) (UniProt Q4DSP6).
T4 sequence (whole entry): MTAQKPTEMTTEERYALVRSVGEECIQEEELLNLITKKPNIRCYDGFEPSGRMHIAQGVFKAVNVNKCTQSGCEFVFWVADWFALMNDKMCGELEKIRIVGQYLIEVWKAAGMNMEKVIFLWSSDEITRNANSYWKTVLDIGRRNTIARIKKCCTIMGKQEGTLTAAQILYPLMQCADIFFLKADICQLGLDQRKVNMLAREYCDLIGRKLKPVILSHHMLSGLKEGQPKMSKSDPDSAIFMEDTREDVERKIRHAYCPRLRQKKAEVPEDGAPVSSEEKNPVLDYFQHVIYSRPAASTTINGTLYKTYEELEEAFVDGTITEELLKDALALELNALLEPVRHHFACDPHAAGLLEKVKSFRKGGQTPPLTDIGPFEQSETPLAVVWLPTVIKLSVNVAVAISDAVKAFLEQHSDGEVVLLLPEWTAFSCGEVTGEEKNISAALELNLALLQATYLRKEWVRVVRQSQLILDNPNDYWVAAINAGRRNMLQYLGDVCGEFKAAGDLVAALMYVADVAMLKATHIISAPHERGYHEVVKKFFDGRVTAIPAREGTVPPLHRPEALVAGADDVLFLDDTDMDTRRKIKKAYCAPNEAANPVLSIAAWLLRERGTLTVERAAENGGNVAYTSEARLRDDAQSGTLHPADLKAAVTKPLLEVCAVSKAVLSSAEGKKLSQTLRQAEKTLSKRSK
Briefly: Trypanosoma cruzi tyrosyl tRNA synthetase (TcYRS) _High Tyrosine SOP. Also: in the data most compounds retested in dose-response had high values. The class given is functional. The following applies: 30 µM.

For test [7], the target named is T4, Tyrosyl-tRNA synthetase, putative (Trypanosoma cruzi (strain CL Brener)). The test is described as follows: Trypanosoma cruzi tyrosyl tRNA synthetase (TcYRS) SOP. The class given is functional. To be noted: 30 µM.
The target in test [8] is Chromo domain-containing protein 1 (Saccharomyces cerevisiae (strain ATCC 204508 / S288c) (Baker's yeast)) (UniProt P32657). The test is described as follows: ScCHD-1 Enzyme Inhibition Assay. Also: in the data most compounds retested in dose-response had high values. To be noted: 30 µM. The class given is functional.
Sequence of Chromo domain-containing protein 1 (Saccharomyces cerevisiae (strain ATCC 204508 / S288c) (Baker's yeast)) (P32657 whole entry, the tested form may be a part): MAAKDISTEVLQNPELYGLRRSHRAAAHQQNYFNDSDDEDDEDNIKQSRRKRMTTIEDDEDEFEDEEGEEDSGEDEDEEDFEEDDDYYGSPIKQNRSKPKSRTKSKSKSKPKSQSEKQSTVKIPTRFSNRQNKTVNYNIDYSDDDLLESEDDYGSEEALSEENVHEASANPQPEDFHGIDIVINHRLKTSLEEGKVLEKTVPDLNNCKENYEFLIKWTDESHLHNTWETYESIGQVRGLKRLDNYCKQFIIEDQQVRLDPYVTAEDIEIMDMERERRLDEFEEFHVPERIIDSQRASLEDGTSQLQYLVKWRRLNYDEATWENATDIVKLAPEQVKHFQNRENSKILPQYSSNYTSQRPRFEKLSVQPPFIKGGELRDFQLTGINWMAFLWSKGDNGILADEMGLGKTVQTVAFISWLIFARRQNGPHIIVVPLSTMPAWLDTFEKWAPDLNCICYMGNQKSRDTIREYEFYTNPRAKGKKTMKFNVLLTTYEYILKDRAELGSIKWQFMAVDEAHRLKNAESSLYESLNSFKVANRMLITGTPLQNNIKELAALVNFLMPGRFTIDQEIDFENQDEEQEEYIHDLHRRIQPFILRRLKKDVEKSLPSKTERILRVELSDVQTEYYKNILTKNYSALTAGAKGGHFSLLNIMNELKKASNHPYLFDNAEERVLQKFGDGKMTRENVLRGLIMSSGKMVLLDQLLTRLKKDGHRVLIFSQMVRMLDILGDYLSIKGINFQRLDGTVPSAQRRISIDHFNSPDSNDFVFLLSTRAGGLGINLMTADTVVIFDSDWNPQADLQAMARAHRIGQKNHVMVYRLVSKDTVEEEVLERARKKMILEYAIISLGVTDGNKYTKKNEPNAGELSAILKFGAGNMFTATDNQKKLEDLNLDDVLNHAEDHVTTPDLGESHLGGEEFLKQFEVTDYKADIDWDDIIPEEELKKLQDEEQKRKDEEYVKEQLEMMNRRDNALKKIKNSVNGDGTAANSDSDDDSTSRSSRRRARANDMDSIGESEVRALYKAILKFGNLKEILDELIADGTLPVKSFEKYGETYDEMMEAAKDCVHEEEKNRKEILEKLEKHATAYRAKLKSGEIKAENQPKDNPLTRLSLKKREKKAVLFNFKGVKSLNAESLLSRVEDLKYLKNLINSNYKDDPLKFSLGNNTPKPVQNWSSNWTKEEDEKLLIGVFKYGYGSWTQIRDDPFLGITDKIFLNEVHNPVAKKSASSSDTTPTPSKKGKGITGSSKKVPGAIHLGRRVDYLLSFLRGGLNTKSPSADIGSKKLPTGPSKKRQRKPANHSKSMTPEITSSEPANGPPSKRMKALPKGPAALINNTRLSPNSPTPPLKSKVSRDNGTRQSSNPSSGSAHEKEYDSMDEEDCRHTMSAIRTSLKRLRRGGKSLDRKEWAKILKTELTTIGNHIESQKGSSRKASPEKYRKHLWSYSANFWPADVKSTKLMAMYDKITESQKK

For some assays here: Entries with a potency or affinity are not part of this list.

Sequence of Protein translocase subunit SecA (Escherichia coli (strain K12)) (P10408 whole entry): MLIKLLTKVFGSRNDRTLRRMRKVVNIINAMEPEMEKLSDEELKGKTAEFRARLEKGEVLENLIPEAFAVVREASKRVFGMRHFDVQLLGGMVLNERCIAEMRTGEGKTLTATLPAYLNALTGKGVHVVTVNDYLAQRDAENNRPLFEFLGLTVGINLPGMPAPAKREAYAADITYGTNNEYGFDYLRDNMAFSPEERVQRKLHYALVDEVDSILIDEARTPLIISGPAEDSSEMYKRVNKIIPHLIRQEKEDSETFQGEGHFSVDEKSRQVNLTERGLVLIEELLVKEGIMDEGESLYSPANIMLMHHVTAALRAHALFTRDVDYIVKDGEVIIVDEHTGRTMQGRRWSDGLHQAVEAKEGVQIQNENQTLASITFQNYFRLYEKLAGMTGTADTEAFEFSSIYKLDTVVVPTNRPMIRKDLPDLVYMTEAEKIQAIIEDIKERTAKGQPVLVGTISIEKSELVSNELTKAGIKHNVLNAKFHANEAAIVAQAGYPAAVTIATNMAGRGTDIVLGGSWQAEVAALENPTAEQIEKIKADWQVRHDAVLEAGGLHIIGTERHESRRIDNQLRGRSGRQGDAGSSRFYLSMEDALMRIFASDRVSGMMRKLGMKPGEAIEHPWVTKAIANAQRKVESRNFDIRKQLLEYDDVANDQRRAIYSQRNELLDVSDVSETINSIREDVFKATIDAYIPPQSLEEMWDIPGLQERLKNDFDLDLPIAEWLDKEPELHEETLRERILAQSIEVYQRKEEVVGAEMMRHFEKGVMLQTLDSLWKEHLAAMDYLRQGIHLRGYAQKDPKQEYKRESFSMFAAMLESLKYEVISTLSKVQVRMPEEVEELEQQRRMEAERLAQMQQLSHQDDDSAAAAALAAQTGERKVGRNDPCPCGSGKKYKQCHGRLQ

In the case of `COCCN1CCN(Cc2cccc(OCC(N)=O)c2)CC1C` (stereo not given), the Percent Effect in test [1] was -6.03%; in test [2], 0%; in [3], -0.422%; in the test with Trypanosoma cruzi, -3.81%; in test [4] it was -0.887%; in test [5], -0.255%. Moreover, the Percent Effect was 7.49% in the test listed under Homo sapiens, 2.63% in test [6], 0% in [7] and -4.22% in [8].
On to `CCc1noc(C(C)N2CCC(N3CCCC3)CC2)n1` (stereo not given), for which the Percent Effect in test [1] was -9.65%; in [2], 16%; in test [3] it was 8.32%; in the test with Trypanosoma cruzi, 5.02%; in test [4], -5.76%; in test [5], 7.38%. Also, the Percent Effect was -3.75% in the test filed under Homo sapiens, 5.79% in [6], 12.8% in test [7] and -10.6% in [8].
For `Cc1nc(C(=O)N2CCC(Cc3cnc4[nH]ccc4c3)C2)co1` (stereo not given), the Percent Effect in [1] is -3.17%; in test [2] it was 6.67%; in [3] it was -5.86%; with Trypanosoma cruzi, -1.97%; in test [4], -4.87%; in [5], 10.5%. The Percent Effect was 26.2% in the test listed under Homo sapiens, -2.12% in test [6], -2.5% in test [7] and -18.2% in test [8].
Consider `O=C(CCSc1ccc(F)cc1)NS(=O)(=O)c1ccc2c(c1)OCCO2`, for which the Percent Effect was -5.54% in test [1]; -10.3% in test [2]; -3.31% in [3]; 4.22% in the test with Trypanosoma cruzi; -2.05% in test [4]; 13.1% in test [5]. Further, the Percent Effect was 1.97% in the test filed under Homo sapiens, -11% in test [6], -1.21% in test [7] and -2.81% in [8].
As to `CCn1cc(CN2CCCC(c3[nH]ncc3S(C)(=O)=O)C2)cn1` (stereo not given), the Percent Effect in test [1] was -3.37%; in test [2], 14.7%; in test [3], 8.19%; in the test on Trypanosoma cruzi, 2.56%; in test [4], -0.885%; in test [5], 7.55%. For the same compound, the Percent Effect in the test listed under Homo sapiens is -4.1%; in test [6], 4.23%; in test [7], 15%; in test [8] it was -23.9%.
`CC(C)CN1CCC2(CCN(Cc3ccoc3)CC2)C1=O`: the Percent Effect in test [1] was -1.85%; in test [2], 27.3%; in test [3], 3.42%; in the test with Trypanosoma cruzi, 3.94%; in [4], -4.57%; in test [5] it was 19.7%. For the same compound, the Percent Effect in the test filed under Homo sapiens is -0.618%; in test [6], 10.6%; in [7], 12.5%; in [8] it was -9.31%.
In the case of `Cc1cnn(CC2CN(CC(=O)N(C)c3nccs3)CCO2)c1` (stereo not given), the Percent Effect in test [1] is -4.67%; in [2], 8%; in [3], 4.67%; in the test with Trypanosoma cruzi, 0.201%; in [4] it was -2.66%; in test [5], 9.75%. Also, the Percent Effect in the test listed under Homo sapiens is 13.5%; in test [6], 4.74%; in [7], 10.3%; in test [8], -8.81%.
For the compound `Nc1nc2nc(C3CCCN(C(=O)c4cscn4)C3)ccc2s1` (stereo not given), the Percent Effect is 0.0997% in test [1]; 22.7% in [2]; -9.01% in [3]; 3.55% with Trypanosoma cruzi; -9.29% in test [4]; 19.1% in [5]. Further, the Percent Effect in the test filed under Homo sapiens is 25.7%; in [6] it was 0%; in test [7], 7.5%; in [8] it was -22.1%.
`Cc1cc(C)n(CC2CN(Cc3nc(-c4ccco4)no3)CCO2)n1` (stereo not given): the Percent Effect in test [1] is -4.45%; in test [2], 23.4%; in test [3], 7.28%; in the test with Trypanosoma cruzi, 5.78%; in test [4], 1.43%; in test [5], 8.25%. The Percent Effect in the test listed under Homo sapiens was 12.5%; in [6], 5.88%; in [7], 23.5%; in test [8], -11.8%.
Take `CCCC(C)C(=O)N1CCC(n2cccc2C(=O)OC)CC1` (stereo not given): the Percent Effect in test [1] was -6.33%; in [2], 10.4%; in test [3], 13.2%; in the test on Trypanosoma cruzi it was -1.12%; in [4], 1.43%; in [5], 2.46%. Moreover, the Percent Effect in the test listed under Homo sapiens worked out at 31%; in [6], 2.94%; in test [7] it was 9.41%; in test [8], 6.48%.
Regarding `O=c1cccnn1CC1CN(Cc2ccsc2)Cc2nccn2C1` (stereo not given), the Percent Effect was -8.45% in test [1]; -40.3% in test [2]; 11% in [3]; -1.66% with Trypanosoma cruzi; 3.64% in test [4]; 8.91% in test [5]. For the same compound, the Percent Effect in the test filed under Homo sapiens is -4.15%; in test [6] it was 14.2%; in test [7], 15.4%; in test [8], 4.94%.
